The source of these data is PubChem BioAssay.

Test [1] is described as follows: inhibitors of TNFa-induced NFkB p65 translocation, primary screen, imaging, HUVEC, MLSMR starter and 10KST1 sets (AID 438;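 active means inhibition above 20% together with a positive visual image hit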;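 further: compound added about 3h40 before a 20 min TNFalpha stimulation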;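 on inhibition: signal is the nuclear over cytoplasmic p65 intensity ratio per well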). Particulars: HUVEC TNFa-induced p65 nuclear translocation; cell count: measured here: nuclei count (cytotoxicity indicator), at 2.08 µM; inhibition: at 2 µM, stronger effect = higher value, 0% TNFa-plus-vehicle, 100% no-TNFa wells.
Test [2] is described as follows: inhibitors of mutant huntingtin aggregation, primary screen, imaging, exon1htt(103Q)mCFP cells, high-content imaging (AID 483;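 active means visual image review flags a hit and inhibition of aggregation exceeds 20%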;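 further: compound exposure lasted 3 days before fixation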;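 on nuclei count: percent of the per-plate median nuclei count of sample wells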). To be noted: exon1htt(103Q)mCFP cell line, aggregate imaging, at 2 µM; inhibition of aggregation: stronger effect = higher value; nuclei count: measured here: cell count, toxicity.
A short description of test [3]: inhibitors of E-selectin induction by TNFa, primary screen, imaging, HUVEC, immunofluorescence, MLSMR starter and 10KST1 sets (AID 487;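 active means visually confirmed hit in the image check and inhibition above 20%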;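 on inhibition: signal is fraction of cell area covered by stained E-selectin grains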;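 on nuclei count: 100% = median nuclei count of all wells on the same plate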). To be noted: HUVEC TNFalpha-induced E-selectin immunofluorescence imaging, at 2 µM; inhibition: stronger effect = higher value; nuclei count: measured here: cell number, toxicity.
Test [4] addresses Voltage-gated potassium channel subunit beta-2 (Rattus norvegicus) (UniProt P62483). Kind of test: KvBeta enzyme negative modulators, primary screen, biochemical, NADPH fluorescence (AID 622;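 active means fluorescence slope higher than the sample average by over 3 SD, cut at about -0.22 in these data, passing the limit was not always enough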;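 further: slope of raw intensity against log time taken from 70 to 1610 s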). To be noted: recombinant KvBeta, 4-cyanobenzaldehyde reduction, at 10 µM, stronger effect = higher value.
Test [5] has the same target. Kind of test: KvBeta positive modulators, primary screen, biochemical, NADPH fluorescence (AID 623;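 active means NADPH fluorescence slope more negative than the mean of all samples by about 3 SD, 99.7% confidence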;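 further: fluorescence intensity change per second fitted from 20 to 320 s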). To be noted: Recombinant KvBeta, NADPH fluorescence decrease slope, 10 min; at 10 µM; stronger effect = lower value.
Test [6] addresses Alpha-2C adrenergic receptor (Homo sapiens) (UniProt P18825). The experiment in a line: modulators of alpha2C/GIRK thallium flux, primary screen, cell-based, HEK293 alpha2C/GIRK1/2 (AID 624;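 active means fluorescence slope after compound addition differing from the mean of all screened samples at 99.7% confidence, in either direction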;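 further: slope of fluorescence ratio to pre-addition baseline per second over 15 to 24 s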). To be noted: thallium flux BTC fluorescence, at 10 µM, actives lie on both sides.
Test [7] is described as follows: inhibitors of Sendai virus-induced IRF3 signaling, primary screen, TLR/RLR signaling modifier project, cell-based, Sendai virus stimulus, luciferase, 10K MLSCN set (AID 602276;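 active means inhibition at or above 50% at 10 µM; inactive means inhibition below 50%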;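 further: firefly luciferase from ISG56 promoter only with Renilla not read in this screen; 0% = Sendai virus plus DMSO and 100% = medium plus DMSO without virus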). Particulars: HEK293 RL24 IRF3 luciferase reporter, at 10 µM, stronger effect = higher value.
Test [8] is described as follows: inhibitors of poly I:C-induced TLR3 signaling, primary screen, cell-based, poly I:C stimulus, luciferase, 10K MLSCN set (AID 602277). Particulars: HEK293-TLR3 RL24 IRF3 luciferase reporter, at 10 µM, stronger effect = higher value.

Calls of active or inactive are those of the source.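 How the source made its calls, unless noted: active means inhibition of the reporter signal at or above 50%; inactive means inhibition below 50%.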

Sequence of Alpha-2C adrenergic receptor (Homo sapiens) (P18825 whole entry, looked up): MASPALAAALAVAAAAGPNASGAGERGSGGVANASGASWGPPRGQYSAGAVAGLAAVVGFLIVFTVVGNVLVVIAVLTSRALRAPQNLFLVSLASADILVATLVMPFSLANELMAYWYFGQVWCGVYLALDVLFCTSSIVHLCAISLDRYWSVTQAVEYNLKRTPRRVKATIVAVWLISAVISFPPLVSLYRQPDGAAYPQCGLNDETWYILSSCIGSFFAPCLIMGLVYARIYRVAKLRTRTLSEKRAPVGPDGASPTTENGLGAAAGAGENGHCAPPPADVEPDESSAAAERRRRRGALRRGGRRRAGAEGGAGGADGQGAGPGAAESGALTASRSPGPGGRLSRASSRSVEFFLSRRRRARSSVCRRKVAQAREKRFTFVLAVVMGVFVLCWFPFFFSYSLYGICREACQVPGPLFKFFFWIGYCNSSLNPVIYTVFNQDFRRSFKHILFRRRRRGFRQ
Sequence of Voltage-gated potassium channel subunit beta-2 (Rattus norvegicus) (P62483 whole entry, looked up): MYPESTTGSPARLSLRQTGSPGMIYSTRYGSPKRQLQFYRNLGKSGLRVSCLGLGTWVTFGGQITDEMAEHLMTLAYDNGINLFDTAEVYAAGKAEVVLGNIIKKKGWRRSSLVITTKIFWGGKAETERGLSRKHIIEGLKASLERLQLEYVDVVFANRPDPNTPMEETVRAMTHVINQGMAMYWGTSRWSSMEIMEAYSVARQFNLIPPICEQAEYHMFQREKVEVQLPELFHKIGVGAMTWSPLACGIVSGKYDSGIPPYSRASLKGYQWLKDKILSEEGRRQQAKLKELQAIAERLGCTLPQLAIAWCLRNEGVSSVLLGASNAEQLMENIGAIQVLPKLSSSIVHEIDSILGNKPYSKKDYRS

For the compound `O=C(NCc1ccco1)c1cccc(-c2nnc(-c3ccccc3)o2)c1`, the cell count in test [1] worked out at 320. For the same compound, the inhibition in test [1] is -6% (inactive); in test [3] it was -78.1% (inactive); in test [7], 18.5% (inactive); in test [8], -23.1% (inactive). Moreover, the inhibition of aggregation in test [2] was 5.1% (inactive). Also, the nuclei count in test [2] amounted to 122%; in test [3] it was 124%. The fluorescence slope in test [4] was -0.422 (inactive). Also, the NADPH fluorescence slope in test [5] was -6.2e-05 (inactive). Further, the slope in test [6] was 0.00529 (inactive).

Regarding `CCOC(=O)C1=C(N)OC2=C(C(=O)CC(C)(C)C2)C1c1ccoc1` (centres undefined), the cell count in test [1] is 774. The inhibition in test [1] is -12.9% (inactive); in test [3], -15.3% (inactive); in test [7], 3.82% (inactive); in test [8], 7.84% (inactive). In test [2], the inhibition of aggregation is -14.6% (inactive). Besides, the nuclei count in test [2] came out at 78.3%; in test [3] it was 110%. Moreover, the fluorescence slope in test [4] is -0.418 (inactive). Further, the NADPH fluorescence slope in test [5] was -4e-05 (inactive). Moreover, the slope in test [6] was 0.00368 (inactive).

In the case of `Cc1ccc(Cn2c(=O)c3ccccc3n3c(CCC(=O)O)nnc23)cc1`, the cell count in test [1] came out at 681. The inhibition is -13.4% (inactive) in test [1], -55.9% (inactive) in test [3], 0.88% (inactive) in test [7] and 12.6% (inactive) in test [8]. In addition, in test [2], the inhibition of aggregation was -2.1% (inactive). The nuclei count in test [2] was 90%; in test [3], 116%. In test [4], the fluorescence slope is -0.554 (inactive). Besides, the NADPH fluorescence slope in test [5] was 1.7e-05 (inactive). The slope in test [6] was 0.00669 (inactive).

`CC(C)c1nnc(NC(=O)Cc2cccs2)s1`: the cell count in test [1] was 640. The inhibition in test [1] is 3.4% (inactive); in test [3], -47.3% (inactive); in test [7], 0.388% (inactive); in test [8], 22.9% (inactive). The inhibition of aggregation in test [2] was 8.9% (inactive). In addition, the values for the nuclei count in test [2] and in test [3] were 114% and 105%, respectively. The fluorescence slope in test [4] is -0.513 (inactive). For the same compound, the NADPH fluorescence slope in test [5] is -1.8e-05 (inactive). In addition, the slope in test [6] is 0.00736 (inactive).

Regarding `CCOc1ccc2c(c1)n(CO)c(=S)n2CO`, the cell count in test [1] is 677. The inhibition in test [1] is -26.5% (inactive); in test [3], 15.1% (inactive); in test [7], 16.9% (inactive); in test [8], 19.4% (inactive). Further, in test [2], the inhibition of aggregation is 4.4% (inactive). Also, the nuclei count stood at 68.8% in test [2] and 105% in test [3]. Moreover, the fluorescence slope in test [4] is -0.498 (inactive). For the same compound, the NADPH fluorescence slope in test [5] is -4.8e-05 (inactive). Also, the slope in test [6] was 0.00378 (inactive).

For the compound `CC(C)Sc1nc2c(c(=O)n1-c1ccc(F)cc1)SCC2`, in test [1], the cell count came to 384. The inhibition was -5.2% (inactive) in test [1], -22% (inactive) in test [3], -15.9% (inactive) in test [7] and -9.58% (inactive) in test [8]. In test [2], the inhibition of aggregation is -10.1% (inactive). For the same compound, the nuclei count in test [2] was found to be 106%; in test [3], 108%. The fluorescence slope in test [4] was -0.519 (inactive). Also, in test [5], the NADPH fluorescence slope is -8.5e-05 (inactive). In addition, the slope in test [6] was 0.00437 (inactive).

`CN(C)CCNc1oc(-c2ccccc2F)nc1C#N`: the cell count in test [1] came out at 648. Also, the inhibition is 7.1% (inactive) in test [1], -40% (inactive) in test [3], 0.672% (inactive) in test [7] and 34.3% (inactive) in test [8]. Moreover, the inhibition of aggregation in test [2] was -11.1% (inactive). Besides, the values for the nuclei count in test [2] and in test [3] were 110% and 116%, respectively. Further, in test [4], the fluorescence slope was -0.062 (active). Further, in test [5], the NADPH fluorescence slope is 9.2e-06 (inactive). Further, the slope in test [6] was 0.00579 (inactive).

As to `Cc1ccc2nc(NC(=O)Cn3cc4c(n3)CCCCC4)sc2c1`, the cell count in test [1] was 899. Moreover, the inhibition in test [1] was 0.5% (inactive); in test [3] it was -44.1% (inactive); in test [7], -7.98% (inactive); in test [8], -11.8% (inactive). Also, the inhibition of aggregation in test [2] is 4% (inactive). Besides, the nuclei count in test [2] was 100%; in test [3] it was 123%. In addition, the fluorescence slope in test [4] was -0.581 (inactive). In test [5], the NADPH fluorescence slope was -1.2e-05 (inactive). For the same compound, the slope in test [6] was 0.00613 (inactive).

As for `O=C(Oc1ccc2c(c1)CCC2)N1CCOCC1`, in test [1], the cell count is 360. Moreover, the inhibition is 5.5% (inactive) in test [1], 21.8% (inactive) in test [3], -63.8% (inactive) in test [7] and -185% (inactive) in test [8]. Also, the inhibition of aggregation in test [2] was 6.4% (inactive). The nuclei count in test [2] was 88.2%; in test [3], 81.4%. The fluorescence slope in test [4] was -0.393 (inactive). For the same compound, the NADPH fluorescence slope in test [5] was 8.5e-06 (inactive). The slope in test [6] was 0.00612 (inactive).

For `COc1ccc(NC(=O)C2Cc3ccccc3C(=O)O2)cc1` (centres undefined), in test [1], the cell count was 642. The inhibition in test [1] was 0.3% (inactive); in test [3], -19.3% (inactive); in test [7] it was -11.7% (inactive); in test [8], -23.5% (inactive). Also, the inhibition of aggregation in test [2] was 15.6% (inactive). For the same compound, the nuclei count in test [2] came out at 105%; in test [3], 120%. In test [4], the fluorescence slope was -0.427 (inactive). The NADPH fluorescence slope in test [5] is -6e-05 (inactive). Also, the slope in test [6] is 0.00562 (inactive).

Regarding `CC1CCCCN1CCNC(=O)C1CCN(S(=O)(=O)c2cccc3cccnc23)CC1` (centres undefined), the cell count in test [1] worked out at 450. The inhibition in test [1] was -0.8% (inactive); in test [3] it was -54.5% (inactive); in test [7], 6.15% (inactive); in test [8], 39.6% (inactive). The inhibition of aggregation in test [2] is 5.9% (inactive). The nuclei count in test [2] is 72.5%; in test [3], 105%. Also, the fluorescence slope in test [4] is -0.522 (inactive). Moreover, the NADPH fluorescence slope in test [5] is -4e-05 (inactive). For the same compound, in test [6], the slope is 0.00613 (inactive).

For the compound `CCC(=O)N1C(=O)CCN(C(C)=O)c2ccccc21`, the cell count in test [1] turned out to be 454. The inhibition in test [1] was 11.3% (inactive); in test [3], -39.7% (inactive); in test [7] it was 13.1% (inactive); in test [8], 20.6% (inactive). For the same compound, the inhibition of aggregation in test [2] is -2.5% (inactive). In addition, the values for the nuclei count in test [2] and in test [3] were 109% and 130%, respectively. For the same compound, the fluorescence slope in test [4] was -0.381 (inactive). For the same compound, in test [5], the NADPH fluorescence slope was 2.5e-05 (inactive). Further, in test [6], the slope is 0.0091 (inactive).

On to `S=C(NCC1CCCO1)n1nnc2ccccc21` (centres undefined), for which the cell count in test [1] amounted to 718. The inhibition in test [1] is -5.9% (inactive); in test [3], 52% (inactive); in test [7], 12.9% (inactive); in test [8], 13.5% (inactive). Also, the inhibition of aggregation in test [2] is -2.9% (inactive). Besides, the nuclei count in test [2] is 94.6%; in test [3], 92.8%. The fluorescence slope in test [4] was -0.399 (inactive). Also, in test [5], the NADPH fluorescence slope is 4.6e-05 (inactive). In addition, the slope in test [6] was 0.00794 (inactive).

On to `O=C(Nc1ccc(SC(F)F)cc1)c1ccc2nccnc2c1`, for which, in test [1], the cell count came to 823. The inhibition in test [1] is -1.3% (inactive); in test [3] it was 55.1% (active); in test [7], -15% (inactive); in test [8], -139% (inactive). For the same compound, the inhibition of aggregation in test [2] is 14.5% (inactive). Besides, the nuclei count in test [2] stood at 101%; in test [3], 95%. Also, in test [4], the fluorescence slope was -0.39 (inactive). Further, the NADPH fluorescence slope in test [5] was 2e-05 (inactive). Further, the slope in test [6] was 0.00714 (inactive).
